Measured values as given in PubChem BioAssay.
Records with an inconclusive call do not appear. For some of these results: Results with a measured potency or affinity are listed apart. The source made the active and inactive calls. Unless noted, the rule behind the calls is not given here.

Experiments:
[1] = inhibitors of Cryptococcus chitosan production, flow cytometry, Cibacron Brilliant Red staining (AID 1347148); conditions: Cryptococcus neoformans chitosan, stronger effect = lower value; at 10 µM unless noted;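 note: compound exposure lasted three days at 37 degrees C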
[2] = circadian clock period modulators, cell-based, LOPAC library, luminescence reporter (AID 2774); conditions: circadian reporter cells, at 7 µM, actives lie on both sides;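 note: values are relative to mean of DMSO wells on each plate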
[3] = survival rescue of mitochondrial mutant cells in low glucose, primary screen, MELAS cybrids, Rieske KO mouse fibroblasts, CellTiter-Glo (AID 1508586;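 active = mean z-score across replicates of 1.96 or higher in either the MELAS or the Rieske mutant cell line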;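 note: z relative to plate mean and SD of compound and empty wells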)
[4] = target: ATP-dependent translocase ABCB1 (Homo sapiens) (UniProt P08183); assay: MDR1 (ABCB1) efflux transporter inhibition, cell-based (AID 377; in the data active = fluorescence slope change above about 50%); conditions: MDR1-expressing cells, fluorescent substrate accumulation slope; stronger effect = higher value; concentration not given here
Chain of ATP-dependent translocase ABCB1 (Homo sapiens) (P08183 whole entry, looked up): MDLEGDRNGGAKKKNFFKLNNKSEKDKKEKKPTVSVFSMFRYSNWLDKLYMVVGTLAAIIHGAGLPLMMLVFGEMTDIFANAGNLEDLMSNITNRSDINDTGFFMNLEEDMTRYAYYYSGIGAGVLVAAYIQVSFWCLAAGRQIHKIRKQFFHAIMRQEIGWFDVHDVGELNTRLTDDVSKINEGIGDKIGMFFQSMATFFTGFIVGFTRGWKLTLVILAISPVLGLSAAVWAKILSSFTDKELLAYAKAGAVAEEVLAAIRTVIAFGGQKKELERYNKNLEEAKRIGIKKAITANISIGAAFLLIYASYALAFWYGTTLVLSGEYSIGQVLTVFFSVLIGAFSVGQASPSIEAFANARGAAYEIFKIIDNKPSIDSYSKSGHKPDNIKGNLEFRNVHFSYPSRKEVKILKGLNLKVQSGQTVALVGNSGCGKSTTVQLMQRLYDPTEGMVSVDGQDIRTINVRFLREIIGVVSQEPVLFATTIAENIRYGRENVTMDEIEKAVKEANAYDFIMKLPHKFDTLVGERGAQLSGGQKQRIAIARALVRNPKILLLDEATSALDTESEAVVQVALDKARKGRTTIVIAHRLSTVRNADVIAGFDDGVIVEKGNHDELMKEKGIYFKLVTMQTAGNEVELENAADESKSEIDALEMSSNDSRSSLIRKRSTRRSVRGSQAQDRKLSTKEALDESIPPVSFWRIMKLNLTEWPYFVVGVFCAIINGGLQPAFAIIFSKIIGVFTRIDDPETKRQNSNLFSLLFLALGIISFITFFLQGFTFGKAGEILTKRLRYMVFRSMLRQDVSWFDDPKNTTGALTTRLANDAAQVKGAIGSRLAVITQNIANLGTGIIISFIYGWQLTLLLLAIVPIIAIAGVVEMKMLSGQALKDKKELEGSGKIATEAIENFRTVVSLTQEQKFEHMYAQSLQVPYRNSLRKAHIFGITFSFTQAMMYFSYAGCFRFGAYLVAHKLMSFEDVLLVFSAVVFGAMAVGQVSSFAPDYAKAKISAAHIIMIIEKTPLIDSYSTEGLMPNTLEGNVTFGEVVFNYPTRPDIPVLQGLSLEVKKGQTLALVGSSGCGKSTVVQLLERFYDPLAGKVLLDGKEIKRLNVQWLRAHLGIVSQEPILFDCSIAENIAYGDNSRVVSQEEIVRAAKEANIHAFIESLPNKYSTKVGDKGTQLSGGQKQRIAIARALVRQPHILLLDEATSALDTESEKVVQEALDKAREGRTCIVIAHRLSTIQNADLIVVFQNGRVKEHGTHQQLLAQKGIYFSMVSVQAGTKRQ

[5] = polyglutamine-triggered caspase-3 activation inhibitors, cell-based (AID 1583); conditions: polyglutamine-induced caspase-3 activation, cell assay; stronger effect = higher value;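 tested at 10 µM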
[6] = suppressors of polyQ aggregation in yeast, 75Q-TubU reporter (AID 1593); conditions: Yeast 75Q polyglutamine aggregation reporter
[7] = rescue of polyQ-huntingtin neuronal dysfunction in worms, whole organism, C. elegans mechanosensory neurons, N-terminal huntingtin (AID 1599); conditions: touch response, stronger effect = higher value
[8] = inhibitors of mitochondrial cytochrome c release, biochemical, purified mitochondria (AID 1603); conditions: stronger effect = lower value;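 note: mouse liver mitochondria challenged with calcium chloride; signal normalized to the plate average as 100%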
[9] = inhibitors of polyQ protein aggregation (AID 1604); conditions: polyglutamine-induced protein aggregation inhibition assay; stronger effect = higher value; tested at 2.5 µM
[10] = enhancers of glutamate uptake in motor neurons, MN-1 cell line (AID 1612); conditions: MN-1 motor neuron cells, stronger effect = higher value;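 note: tested at 1 µM final; 0% = mean of DMSO vehicle wells on each plate; positive means more glutamate uptake than control and negative means less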
[11] = reducers of polyQ inclusions in PC12 cells, cell-based, NGF-treated PC12, GFPQ80 (AID 1614); conditions: PC12 NGF-treated GFP-polyQ80 inclusion reduction;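 note: lower means fewer inclusions and 0 means no inclusions at all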
[12] = suppressors of polyglutamine aggregation in yeast, 75Q-TubH (AID 1616); conditions: S. cerevisiae 75Q-TubH polyglutamine aggregation suppression; stronger effect = higher value
[13] = hESC survival regulators, cell-based (AID 493140); conditions: human embryonic stem cell survival screen; stronger effect = higher value;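 note: cells exposed to compounds for four days before counting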
[14] = liver-stage malaria parasite growth inhibition, primary screen, cell-based, HepG2, luciferase luminescence, HepG2 viability (AID 624349; in the data active = parasite load remaining mostly below about 12%, no sharp cut-off; inactive = mostly above about 10%;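 note: 100% = mean of DMSO negative control wells on the same plate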); conditions: P. berghei liver stage in HepG2, luciferase luminescence, concentration not given here; parasite load remaining: stronger effect = lower value; viability: measured here: HepG2 viability without parasites
[15] = protection against mutant huntingtin cytotoxicity, PC12 cells, LDH release (AID 1610); conditions: PC12 mutant huntingtin toxicity, final LDH at 4 uM, stronger effect = lower value

For `CC(=O)NC1C(OC2OC(CC(O)C3OC(n4ccc(=O)[nH]c4=O)C(O)C3O)C(O)C(O)C2NC(=O)/C=C\CC(C)C)OC(CO)C(O)C1O` (stereo unspecified), the fold fluorescence [1] was 7.24 [at 69.6 µM] (inactive).
In the case of `N[C@H]1CCc2cc(O)c(O)cc2C1`, the fold fluorescence [1] was 4.25 [at 279 µM] (inactive).
In the case of `O[C@@H]1[C@@H](O)[C@H](O)CN2CC[C@@H](O)[C@@H]12`, the fold fluorescence [1] was 5.17 [at 264.3 µM] (inactive).
In the case of `CN1CCN(C(=O)OC2c3nccnc3C(=O)N2c2ccc(Cl)cn2)CC1` (stereo unspecified), the period change [2] was -0.19 h (inactive), the z-score ([3]; MELAS cybrid survival, CellTiter-Glo 48 h, stronger effect = higher value) was -0.0147 (inactive) and the z-score ([3]; Rieske KO mouse fibroblast survival, CellTiter-Glo 72 h) was 0.36.
For `OC[C@@H]1O[C@H](n2cnc3cc(Cl)c(Cl)cc32)C(O)[C@@H]1O` (stereo partly specified), the fold fluorescence [1] was 3.08 [at 156.7 µM] (inactive).
For `CC1=C2C[C@@H]3[C@H](CC=C4C[C@H](O)CC[C@]43C)[C@H]2CC[C@@]12O[C@H]1C[C@@H](C)CN[C@@H]1[C@@H]2C`, the fold fluorescence [1] was 14.9 [at 121.5 µM] (inactive).
For `CC(N)C(O)c1ccccc1` (stereo unspecified), the fluorescence slope change [4] was 4.9% (inactive), the inhibition [5] was -49.8% and the score [6] was 1.3. It also gave a rescue above control [7] of -2.3, a cytochrome c release ratio [8] of 0.86 and an inhibition of aggregation [9] of 86.1%. It also gave a glutamate uptake change [10] of 4.9%, an inclusion score [11] of 2 and an aggregation suppression score [12] of 1.78.
In the case of `C[N+]1([O-])[C@@H]2CC[C@H]1CC(OC(=O)C(CO)c1ccccc1)C2` (stereo partly specified), the fluorescence slope change [4] was 74.3% (active), the survival [13] was 35.2 (inactive) and the parasite load remaining [14] was 113% (inactive). It also gave a viability [14] of 87.7%.
In the case of `CCC1(CCC(C)C)C(=O)NC(=O)NC1=O`, the inhibition [5] was 6.77%, the score [6] was 1.7 and the rescue above control [7] was 0.92. The cytochrome c release ratio [8] was 0.96, the inhibition of aggregation [9] was 40.1% and the glutamate uptake change [10] was -7.2%. For the same molecule, the inclusion score [11] was 2 and the aggregation suppression score [12] was 1.35.
Work on `COC12CC[C@@]3(C[C@@H]1C(C)(O)C(C)(C)C)[C@H]1Cc4ccc(O)c5c4[C@@]3(CCN1CC1CC1)[C@H]2O5` (stereo partly specified) yielded an inhibition [5] of 26.4%, a score [6] of 1.52 and a rescue above control [7] of 5.39. It also gave a cytochrome c release ratio [8] of 1.25, an inhibition of aggregation [9] of -0.68% and a normalised LDH release [15] of 1.01. For the same molecule, the glutamate uptake change [10] was -3.06% and the aggregation suppression score [12] was 1.02.
`CCCCCc1cc(O)c2c(c1)OC(C)(C)C1CC=C(C)CC21` (stereo unspecified) gave an inhibition [5] of 13.2%, a score [6] of -0.66 and a rescue above control [7] of -4.34. The cytochrome c release ratio [8] was 1.71, the inhibition of aggregation [9] was 42.9% and the normalised LDH release [15] was 0.999. It also gave a glutamate uptake change [10] of -49.9% and an aggregation suppression score [12] of 0.105.
`CC1CC[C@@]2(NC1)OC1CC3C4CC=C5CC(O)CCC5(C)C4CCC3(C)C1[C@@H]2C` (stereo partly specified) gave an inhibition [5] of 0.23%, a score [6] of 1.05 and a rescue above control [7] of -8.79. For the same molecule, the cytochrome c release ratio [8] was 1.04, the inhibition of aggregation [9] was 64.7% and the glutamate uptake change [10] was -2.74%. The inclusion score [11] was 2 and the aggregation suppression score [12] was 0.556.
In the case of `CNC1(c2ccccc2Cl)CCCCC1=O` (stereo unspecified), the inhibition [5] was 12.3%, the score [6] was 1.43 and the rescue above control [7] was -2.24. It also gave a cytochrome c release ratio [8] of 1.27, an inhibition of aggregation [9] of 3.17% and a glutamate uptake change [10] of -3.45%. The inclusion score [11] was 2 and the aggregation suppression score [12] was 1.36.
